According to PubChem BioAssay AID1347426 (Functional Genomics Laboratory (NCATS/FGL), 2020):
Among all 31,000 sequences or so, about 1,400 (4.5%) were called active. The sample as a whole holds a higher share of actives than the screen did. A number with no mark means an inactive call.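 How the source made its calls: active means median seed-adjusted z-score above 1 or below -1; inactive means the rest.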

test: Novel Modifiers of Survival Motor Neuron (SMN) Protein: Gene Identification via Genome-wide siRNA Screen; details: HEK293T SMN2-luciferase reporter, siRNA knockdown, 72 h; actives lie on both sides
Text: Spinal muscular atrophy (SMA) is the most common neuromuscular autosomal recessive disorder and one of the leading genetic causes of infant death. SMA results from mutations inducing loss of function or deletion in the survival of motor neuron-1 gene (SMN1), leading to deficiency of the survival motor neuron (SMN) protein. Although a second nearly identical gene, SMN2, is retained in humans, its expression primarily produces an aberrantly spliced isoform that is largely unstable and quickly degraded. We performed a genome-wide RNAi screen using a cell-based reporter assay to identify genes and pathways that modulate SMN protein stability. The screen identified over 200 genes that led to the greatest increase or decrease in luciferase expression.
Using HEK293T cells stably expressing a luciferase reporter that combines the promoter and splicing based cassettes in tandem with the major portion of the native SMN2 cDNA with luciferase, we performed a genome-wide RNAi screen to identify modulators of SMN protein levels. Luciferase is expressed when full-length SMN protein is generated with luminescence signal proportional to SMN protein levels. Our luciferase-based reporter assay was used to screen Ambion Silencer Select Human Druggable Genome siRNA library (10418 genes, 3 unique siRNAs per gene) using lipid-based reverse transfection.
Briefly, 1 pmol of each siRNA was spotted to a well of a 384-well plate (Corning, Corning, NY) and 20 microL of serum-free DMEM containing […] of Lipofectamine RNAiMax (Life Technologies, Carlsbad, CA) was then added to each well. Transfected cells were maintained at 37 degrees C in 5% CO2 for 72 hours, 20 microL of ONE-Glo Reagent (Promega) was added to wells for luciferase quantification. Raw luminescence reads were normalized to Ambion(R) Silencer(R) Negative Control #2 siRNA, then log10 transformed. A robust statistical measure of median absolute deviation (MAD) to standardize siRNA activities from each screen. Common Seed Analysis was used to help prioritize clean hits as opposed to those appearing to arise from seed based off-target effects. Candidate modulators were defined as the genes having a MAD score greater than 1.0 or less than -1.0.

Sequence | median seed-adjusted z-score
GGGCAGUUCUUGCAACCAUTT against ALDH1A2 | 0.564
CACGUGCAGAGUGUCGAUATT against EEF1D | 0.421
GAAUCCUGAUGGGUAUGAATT against CPD | -0.198
GGAACGCAGUCGGAUCUCATT against RHOU | -1.44 (active)
CGACUUGUUGUAUAAGUAUTT against DYNC1LI2 | -0.491
GAUCGCUACUUACAGGAUATT against CYP51A1 | -0.242
GUUCAUGCAUGGGUGGAAATT against CD200R2 | -0.772
GCAGCAACAUUAUUGUCUUTT against CLDN17 | 0
GCACGUCACUGUGGUUGUATT against THNSL2 | 0
GGAUGCUUCUGAAUAGAAATT against BIRC7 | -1.44 (active)
GGUCAUUAAUUUACAUGAATT against STK17A | 0
AGCCUGAAAGUAUCCGUAATT against CLTA | 0.243
GAAUAUUCUCGAUUUAAUATT against PPP1R3D | 0
CCAUAAAUGCUACGAAUAUTT against EGFR | 0.263
GGGCCGCUUUAGAAAGGUATT against SNX1 | 0.0261
GGAGUAACCUGGAUGAGGATT against C3 | 0.0281
GCCCAAACUGAGUACAACUTT against PLA2G10 | 1.07 (active)
GAACCAUGGAUGGUGAUAATT against ZNF287 | 0.0213
GAACAUUGGUUCUUAGAGATT against MKRN2 | 0
GUUCUUGUCUAAGACAUGATT against ZNF799 | -1.02 (active)
CAGUGUCCAUGUACCUCUUTT against SLC37A4 | -0.00202
CACUCAACAUUACAGAUUUTT against ZNF514 | 0.125
CUCUACCCGUGCUAUAUAATT against TIGD1 | 0.224
AAGUGACUCUAGUCGUUUATT against REM2 | 0.109
GAACCUUCGGGAGAACCUUTT against FKBPL | -1.11 (active)
CCACAUAGGUCAGAAACGATT against CLDN17 | 0
CCAUGGCAGUACCAACUAGTT against CREM | -2.37 (active)
GAACCAGAUGAGACAUUCATT against SPSB1 | -0.378

Sequence | median seed-adjusted z-score
GCCCUGAACAAGUUGCUCATT against TRPV6 | -0.511
GGAUAAUCGACACUCUGGATT against MATN3 | 0.0972
CAAUGAAGACUGAUGUAUUTT against SLC9A2 | -1.02 (active)
UCUUCACCGUGUGCCUAGATT against CRAT | -1.42 (active)
GAAUAUUCUUGCAGAGUUUTT against WFDC5 | 0
GGCCUACGUUUGAAAGACATT against ZNF792 | 0
GGAAUAACAGUUGUAGGAATT against TMTC3 | 0.266
GGGUUUUCAUUCAGAUGAATT against MLL4 | -0.259
GAAGCAUGAUGGACAGGAUTT against ISOC1 | 0.104
CACCUUAACUUCAUCAACATT against SCN4A | -0.681
UUAUCACAGAGCAACCUAATT against NUBPL | 0.105
GAGUGAUUCUAGCCUCUAATT against SEC61A1 | 0.312
ACAAGGACUAUUACAGAUATT against PLA2G2D | 0.361
GGUAAAAUCAAGUACCAUATT against TIGD2 | -0.13
GCAACCUUCUAACUACGGUTT against HNRNPA2B1 | 1.33 (active)
GGAUUGAGGUGGAGAUGGATT against MCM5 | 0.126
CGUUUAACGUGGUGCUGUUTT against GPR32 | -1.2 (active)
UGAUUUACCUGAGCUGUAATT against GSTT2 | 0.0298
GAUGAUUACCUGCAGAGCATT against MYD88 | -0.365
GGCAAAAACUGUGAAUUAUTT against F10 | -0.0033
GGGCUGGAUUGGUACAGGATT against HS3ST2 | 0.133
GGAAGCGAAUACUACUAUUTT against ST6GALNAC3 | -0.205
GAGAGUAUCGAAACCGUUUTT against GNPTAB | 0.296
GAUCAUGCGUAACUACAGUTT against JUP | 0.15
CCUCAAGCCUGUAGAAGAATT against SMNDC1 | -1.54 (active)
GGAGAAGGAUGGAACUCUUTT against SPATA21 | -1.03 (active)
AGAUAACUGGAAAAUGUCUTT against SLC22A18AS | 0.0382
